# Data reported in the supplement of paper PMC6555819.
# System: VDR:RXRa (NR concentration 270 nM, RXRa partner concentration 90 nM)
# Assay: PBM binding z-score (relative to random genomic background probes); higher = stronger binding; sequences stand for … in GC…GCGATTGACAGCGTAGAATGAAGG
# Experimental: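 Protein-binding microarray (Agilent 4x180K custom design, double-stranded 60-nt probes: 5' GC cap, 34-nt variable region, 24-nt constant primer region; full probe sequence given). Purified or IVT nuclear receptor:RXRα heterodimers (3:1 NR:RXRα, mostly 270:90 nM) or homodimers were incubated for 1 h in PBS with 2% milk and no ligand, then detected with Alexa488 antibodies. Fluorescence from o1-orientation probes (~5 replicates averaged) was converted to z-scores against 500 random hg19 background probes. Variable regions are seed direct-repeat (DR0–DR5) sites, all their single-nucleotide variants and half-site ablations.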
row,Sequence,PBM binding z-score
1,CGACCAAGGTCAATGCTAGGTCAGTGAAAGCATT,4.69
2,TCTCAGAGGACACGAAGGTCAGAGCTTTCCAGAG,2.75
3,TCTCGGAGGACACGAAGGTCAGAGCCTTCCAGAG,2.42
4,TAGCCTAGCTCATGCGGGCCAGTATAGTGTCGGC,-1.1
5,TGTCAAAGTCCAAAGGTAACGTAAGTATCCACAC,0.386
6,ATTAGTTGGTCAGCTGAGGTCACACACAATTCGG,4.76
7,ACAGACAGGTGATGAAGGTACCTCAGGCTATCAT,-0.291
8,TCTGCTAGGTCAACGATGGTCAGCTCATCTGCTA,1.65
9,CCTAGTTGGTAAAGGTCACACACGCTATAGGTAC,4.9
10,TCTTGCAGATCAACAGGAGGTTAAGAAAGATCGA,0.489
11,CGGCCAAGGTCAGAGAGGTCAGTGAATGCCGAGT,7.41
12,AGAACGAGGACACGCTGAGTTGATAGCAGAGTAG,0.161
13,CAAACTAGGTCAAGGTGAAAGTCGGTTTGTGCCA,2.1
14,CCTACTGGGCCATGAGGTCATTGATATCAACGTT,4.43
15,AGTCAAAGTTCACTAGGTAACTTAAGATTCAGCT,3.88
16,TAGCCTAGATCATGGGCCAGTATACCACGCGAAC,-0.59
17,ACTAGCAGGCCAAGGGTCACTCGAGATTAGTCCG,2.56
18,CCGACTGGGGCAAAGGTGACCATACTCAGTACGA,0.389
19,TGTGAAAGTTCAAAGGTAACGTAAGTATCCACAC,4.88
20,TAGCCTAGGTCATTGGGCCAGTTTAGTACGCATC,2.37

row,Sequence,PBM binding z-score
1,CGTTACGGGTCAAGGTTATAGCACGGGTGGTACG,3.62
2,CGTCCAAGGTCAAGGTCAGTAAAAGAGACTCGAA,4.65
3,CCTAGTTGCTCAGGAGGTCACACACCGGATATGA,3.76
4,ATCGAAAGGTCGAAGGTGAGTATACCCACCCGAA,2.91
5,GCAGACAGGTCAAACGCAGGTAACTCAGGGTGGC,3
6,CGTCCAAGGTCAAATGTCAGTGAAGAGATGACGG,4.67
7,TCTATTAGTTGAAGGGCAATCGACGAGTCCGTTT,1.02
8,CCTATTCGTTGACCATAAGGGCAACCGAAGCTCG,0.983
9,TCTTGTGGATCAACAGGAGGTTAAGAAAGATCGA,0.329
10,TCTAGTTGGTCAAAGATCACACACTCGAAATGCG,1.29
11,ACATACGGGTCAACGAGGTTATAGCACGCGTATA,7.57
12,CCTACTGGGCCACGAAAGGTCATTGTTTCAGTGA,4.25
13,ACCTCTAGGTAACAAGTTCAGTGAAAGAGAGGAC,1.59
14,AGAACGAGGGCACGCTGAGTTGATCGCAGAGTAG,2.12
15,CCGCCTAGGTCAGGGCCAGTATAGGAGGAACGTT,0.294
16,TCTTGTAGATCAATAGAGGTTACGAAAGTGCGCT,2.15
17,TCTTGTAGATCAATAGAGGTTATGAAAGTGCGCT,1.92
18,ATCTCTAGGTAAGACACAGTTCAGTGAAGAACGC,1.14
19,TGAATGAGGTTAAAGATCAGCGAACGTGGCGTCG,1.75
20,GCTAGCAGGCCATTTGGATCACTCAATGACGGGC,-0.73
